High-throughput results (PubChem BioAssay)
In the library only some 5.2% were active in any assay of this set; here they are far more common.
VDR inhibitor – inhibitors of human vitamin D receptor; P11473; AID 504847; VDR-SRC2-3 peptide fluorescence polarization, 2 h; Potency, µM, for the others: max response, negative = inhibition, actives largely listed as inhibitors; 0.93% of 400,000 active
Target sequence (P11473 whole entry, looked up): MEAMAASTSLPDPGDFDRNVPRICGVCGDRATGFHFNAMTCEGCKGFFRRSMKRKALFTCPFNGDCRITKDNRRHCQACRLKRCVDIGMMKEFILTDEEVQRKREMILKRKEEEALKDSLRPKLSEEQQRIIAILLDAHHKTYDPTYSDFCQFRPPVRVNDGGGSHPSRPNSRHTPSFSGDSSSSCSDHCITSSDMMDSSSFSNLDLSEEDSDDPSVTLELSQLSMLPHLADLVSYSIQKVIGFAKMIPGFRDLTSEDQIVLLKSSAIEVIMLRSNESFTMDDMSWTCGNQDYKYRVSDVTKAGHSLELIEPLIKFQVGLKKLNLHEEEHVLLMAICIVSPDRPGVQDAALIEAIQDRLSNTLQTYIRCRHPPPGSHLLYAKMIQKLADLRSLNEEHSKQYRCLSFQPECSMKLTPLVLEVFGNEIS
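After 23 nl compound addition and a short centrifugation, plates sat for 2 hours at ambient temperature; polarization of fluorescence then indicated loss of VDR binding to peptide SRC2-3.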
PLK1 PBD block – blocks phosphopeptide binding to human PLK1 polo-box domain; 2.8% of 360,000 active; Plk1 PBD binding of FITC phosphopeptide, fluorescence polarization; Potency, µM, for the others: max response, negative = inhibition, hits mostly inhibitors; P53350; also: series mostly up to about 57 µM; nearly all actives have a fitted effect of over 65% in size
TrxR1 substrate – rat thioredoxin reductase 1 substrate activity; Potency, µM (top dose mostly 114 µM), without a hit: at the highest dose activity change, negative = substrate turnover; 0.01% of 390,000 active; purified TrxR1 substrate turnover, NADPH consumption readout; O89049; also: nearly all actives have a fitted effect of over 50% in size
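Rat TrxR1, dispensed at 90 nM, was prereduced with 400 uM NADPH (final) for 5 min at ~22 deg C, then incubated with compound 15 min before 400 uM selenite. A first-read NADPH fluorescence drop versus no-compound background flagged substrates.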
mIDH1 inhibitor – human IDH1 R132H inhibition. AID 602179. Potency, µM (highest dose often 76.6 µM), without a hit: top-dose activity change, negative = inhibition, most hits filed as inhibitors. 0.093% of 390,000 active. IDH1-R132H enzyme, NADPH consumption, diaphorase/resazurin fluorescence; also: nearly all actives have a fitted effect of over 65% in size
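IDH1-R132H (0.5 ug/mL dispensed) in pH 7.5 Tris buffer was preincubated 30 min with compound, then given a substrate mix of 0.016 mM NADPH and 2 mM alpha-KG for 80 min at room temperature; remaining NADPH was read by diaphorase/resazurin fluorescence.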
Sfp PPTase inh – inhibitors of Bacillus subtilis Sfp phosphopantetheinyl transferase | 3.5% of 310,000 active | AID 1490 | Biochemical Sfp PPTase activity, qHTS | Potency, µM, for inactives: largest response in the series, negative = inhibition, hits mostly inhibitors;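 also: the enzyme is Sfp with the accession as filed and its product quenches rhodamine fluorescence; 0% = enzyme reaction without inhibitor and -100% = no enzyme wells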
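Sfp 15 nM + cpd, 15 min RT; start w/ rhodamine-CoA 5 uM, BHQ-2-YbbR 12.5 uM (final); 50 mM Hepes pH 7.6, 10 mM MgCl2, 0.01% NP-40, 0.01% BSA; read 525/598 nm at 0 and 30 min.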
TrxR1 inh – rat TrxR1 inhibition; O89049; Potency, µM (doses to about 114 µM), for the others: at the highest dose activity change, negative = inhibition, usual class: inhibitors; recombinant rTrxR1, NADPH fluorescence consumption, selenite substrate; 1% of 390,000 active; also: nearly all actives have a fitted effect of over 65% in size
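Rat TrxR1 (90 nM in the dispensed reagent) was pre-reduced with 400 uM NADPH for 5 min at room temperature, then incubated with compound for 15 min. After 400 uM selenite was added, NADPH fluorescence (Ex 340/Em 450 nm) was followed for 8 min.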
The depositor's hits bear a star; ? = inconclusive; · = no result shown; ! = repeats disagree; [ ] = dose if it differs, or a comment. Calls follow the shape of the dose curve; as a rule, active = well fitted curve in the direction sought with a large enough effect; inconclusive = small, poorly fitted or top-dose-only effect, or another doubt; inactive = no such curve, though single readings can be large; an effect the other way counts as inactive or inconclusive. Unless noted, % is scaled to controls: 0 for no effect and ±100 for the full control effect; potency is read from the fitted curve at half-maximal effect.

SMILES	VDR inhibitor	PLK1 PBD block	TrxR1 substrate	mIDH1 inhibitor	Sfp PPTase inh	TrxR1 inh
COc1cccc(CNC(=O)Cn2ccc3cc(S(=O)(=O)N4CCCC4)ccc32)c1OC	-27%	30µM*	9%[57.1 µM]	-3%	-7%	26%[57.1 µM]
N#Cc1c(N)oc(-c2ccccc2)c1-c1ccccc1	3%	-9%	-7%	4%	7%	-19%
CC1(Cc2ccc(Cl)s2)C(=O)Nc2c(Cl)ccc(Cl)c21 (stereo not drawn)	·	-7%	·	·	·	·
Cc1ccc(/C=C/C(=O)Nc2ccc(Oc3ccccc3)cc2)o1	-10%	-11%	4%	8%	28µM*	?
COc1cccc(CNc2ccc(F)c([N+](=O)[O-])c2)c1O	-4%	-4%	5%[11.4 µM]	3%	12%	12%[11.4 µM]
O=C(Oc1c(Br)cc([N+](=O)[O-])cc1Br)c1cccnc1	-10%	19µM*	-6%[57.1 µM]	-6%	4%	-16%[57.1 µM]
C[C@@H]1CN([C@@H](C)CO)C(=O)CCCn2nncc2CO[C@H]1CN(C)C(=O)c1ccncc1	·	-5%	·	10%	·	·
O=[N+]([O-])c1ccc(Nc2ccccc2)c2nonc12	3%	-8%	-9%	-4%	-8%	-15%
O=C(CSc1nc2sc3c(c2c(=O)[nH]1)CCCC3)Nc1ccccc1F	-2%	·	-6%[57.1 µM]	-12%	·	1%[57.1 µM]
C/C(=N\Nc1nccnc1Cl)c1ccc([N+](=O)[O-])cc1	-13%	-4%	-4%	7%	79µM*	-6%
CC(Sc1cccc[n+]1[O-])C(=O)NC1CCCCC1C (stereo not drawn)	-17%	24µM*	3%	8%	·	12%
COc1ccc(OC)c(-c2csc(NC(=O)c3ccc(F)cc3)n2)c1	-11%	-13%	-6%	7%	-28%	10%
CCOC(=O)N1CCN(C(=O)CSc2nnc(-c3cccc(OC)c3)o2)CC1	?	3.4µM*	-5%[57.1 µM]	4%	-7%	12%[57.1 µM]
S=c1nc[nH]c2nc[nH]c12	-20%	-1%	-8%	15%	40µM*!	?
CC(=O)Nc1ccc(NC(=O)C(c2ccccc2)N2Cc3ccccc3C2=O)cc1 (stereo not drawn)	20%	·	-8%	-10%	·	8%
O=C(N/N=C/c1cc([N+](=O)[O-])ccc1O)C(O)(c1ccccc1)c1ccccc1	-7%	-18%	-16%	-18%	-4%	-7%
Cn1c(=O)c(C(=O)CN2CCc3ccccc32)c(N)n(Cc2ccccc2)c1=O	?	30µM*	-5%[57.1 µM]	2%	16%	8%[57.1 µM]
COc1cc(OC)cc(C(=O)NNC(=O)c2cc(S(=O)(=O)N3CCOCC3)ccc2F)c1	19%	-16%	-10%	1%	·	2%
COc1ccc(N2CCN(C(=O)c3cn(Cc4ccccc4)nc3-c3cccnc3)CC2)cc1	2%	-9%	-3%	-9%	·	-10%
CCC[C@H]1COCCS(=O)(=O)N1Cc1ccc(F)cc1	·	·	-3%	·	·	1%
O=c1oc2ccc3ccccc3c2cc1-c1nc2c(s1)CCc1ccccc1-2	-6%	·	-2%	·	·	?
CCOC(=O)c1sc(N2C(=O)C(O)=C(C(=O)c3ccco3)C2c2cccc([N+](=O)[O-])c2)nc1C (stereo not drawn)	71µM*	30µM*	-5%	8%	?	-31%
Cn1c(N=Cc2ccc([N+](=O)[O-])cc2)c(N)c(=O)n(C)c1=O	?	-15%	17%[57.1 µM]	0%	·	42%[57.1 µM]
CCCc1cc(C(=O)Nc2sc(C)c(C)c2C(=O)OCC)no1	?	21µM*	40%[57.1 µM]	15%	16µM*	13%[57.1 µM]
CCn1nc([N+](=O)[O-])c(C(C#N)c2nc3cc(C(F)(F)F)ccc3s2)c(Cl)c1=O (stereo not drawn)	?	24µM*	-9%	3%	-18%	32µM*
O=C(NC1(C(F)(F)F)NC(=O)N(CCc2ccccc2)C1=O)c1ccccc1F (stereo not drawn)	9%	·	6%	-3%	·	32%
Cc1nc(OCC(C)C)c2sc3nc4c(cc3c2n1)COC(C)(C)C4	16%	-7%	-5%	2%	10%	-8%
